Assay outcomes (PubChem BioAssay)
Cruzain inh Det: blocks cruzain activity in presence of Triton detergent. purified cruzain, Z-FR-AMC fluorescence, 0.01% Triton. P25779. Potency, µM, inactives show max response, negative = inhibition, usual class: inhibitors. actives 0.43% (n = 200,000). AID 1478;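 note: plate controls were neutral wells for no effect and buffer without enzyme for full effect; nearly all actives have a fitted effect of over 40% in size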
Target sequence (P25779 123-467 limits assumed): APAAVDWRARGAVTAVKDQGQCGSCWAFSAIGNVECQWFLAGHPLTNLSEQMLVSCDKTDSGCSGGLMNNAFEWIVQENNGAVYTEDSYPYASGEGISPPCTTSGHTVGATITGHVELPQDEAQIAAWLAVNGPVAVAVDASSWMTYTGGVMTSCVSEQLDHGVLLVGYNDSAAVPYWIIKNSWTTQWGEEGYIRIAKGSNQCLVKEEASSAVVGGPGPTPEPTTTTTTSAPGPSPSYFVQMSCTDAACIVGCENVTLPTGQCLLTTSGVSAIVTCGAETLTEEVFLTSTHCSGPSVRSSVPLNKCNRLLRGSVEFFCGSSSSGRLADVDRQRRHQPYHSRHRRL
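Detergent-containing run (0.01% Triton X-100) in acetate buffer pH 5.5 with 5 mM DTT: enzyme at 1.5 nM final, 15 min compound preincubation at room temperature, then 2 uM Z-FR-AMC substrate. Activity taken as 60 s fluorescence increase at 360/450 nm.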
Cruzain inh noDet: inhibitors of Trypanosoma cruzi cruzain without detergent; P25779; purified cruzain, Z-FR-AMC fluorescence, no detergent; actives 2.3% (n = 200,000); Potency, µM, without a hit: max response, negative = inhibition, usual class: inhibitors;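 note: plate controls were enzyme without inhibitor for no effect and buffer without enzyme for full effect; nearly all actives have a fitted effect of over 40% in size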
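Purified cruzain at 1.5 nM, pre-incubated 15 min with compound at room temperature in 100 mM sodium acetate pH 5.5, 5 mM DTT, 0.00005% Triton X-100. Reaction started with 2 uM Z-FR-AMC; AMC fluorescence increase over 60 s gives rate.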
Papain inh: papain (Carica papaya) inhibition counter-screen; shares compounds with Cruzain inh Det; purified papain, Z-FR-AMC fluorescence cleavage; Potency, µM, for the others: max response, negative = inhibition, actives largely listed as inhibitors; actives 41% (n = 410); AID 2161;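 note: 0% = no-compound wells and -100% = no-enzyme wells; nearly all actives have a fitted effect of over 35% in size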
Target sequence (P00784 whole entry, looked up): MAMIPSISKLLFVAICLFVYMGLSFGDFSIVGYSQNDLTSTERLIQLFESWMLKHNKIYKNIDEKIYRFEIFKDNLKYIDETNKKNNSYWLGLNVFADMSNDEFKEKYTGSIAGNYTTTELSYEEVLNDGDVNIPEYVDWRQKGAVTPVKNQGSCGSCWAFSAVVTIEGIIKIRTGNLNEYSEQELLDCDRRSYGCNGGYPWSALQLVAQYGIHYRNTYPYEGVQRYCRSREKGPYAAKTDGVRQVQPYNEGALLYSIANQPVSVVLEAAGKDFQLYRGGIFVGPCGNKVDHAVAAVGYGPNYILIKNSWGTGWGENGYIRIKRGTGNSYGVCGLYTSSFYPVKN
Active calls of the source: *; ? = inconclusive; · = not tested or not shown. A selection: hits, their analogues and other compounds. The true share with any hit is near 2.4%. Calls come from the whole dose curve; as a rule, active = well fitted curve in the direction sought with a large enough effect; inconclusive = small, poorly fitted or top-dose-only effect, or another doubt; inactive = no such curve, though single readings can be large; an effect the other way counts as inactive or inconclusive. Potency is the fitted concentration of half-maximal effect.

SMILES | Cruzain inh Det | Cruzain inh noDet | Papain inh
CCC(C(=O)Nc1cccc(-c2cn3cccnc3n2)c1)c1ccccc1 (configuration not stated) | -2.5% | ? | ·
Cc1ccc(N=c2c([N+](=O)[O-])nn(-c3ccccc3)n2O)c(C)c1 | -6.6% | ? | ·
COc1cc2c(cc1NC(=O)CSc1nccn1C)oc1ccccc12 | -10.7% | 8.0% | ·
O=C(Nc1ccccc1)c1ccc(-n2nncc2-c2ccccc2)cc1 | · | · | 1.5%
O=C(c1cnc(N2CCCCC2)c2ccccc12)N1CCN(c2cccc(Cl)c2)CC1 | -22.6% | -4.8% | ·
Cc1ccccc1C(=O)NC(=S)Nc1sc2c(c1C#N)CCCC2 | -3.5% | ? | ·
CC(=O)N1CCc2c(sc3c2c(=O)n(-c2ccccc2C)c(=O)n3CC(=O)c2ccccc2)C1 | -1.4% | ? | ·
COc1ccc(Br)cc1/C=N/NC(=O)c1ccc(COc2ccc3c(c2)CCC3)o1 | -10.5% | -25.6% | ·
Cc1ccc(-n2nc(C)c3c(C(=O)Nc4ccc(C)cc4Cl)cc(C)nc32)cc1 | -2.5% | -10.7% | ·
Cc1cc(C)cc(-n2c(SCC(=O)Nc3ccc4c(c3)OCCO4)nc3c([nH]c4ccccc43)c2=O)c1 | -0.3% | ? | ·
COc1ccc(-c2nc(C#N)c(NCCCN3CCOCC3)o2)cc1 | 20µM* | -12.9% | 3.98µM*
CCOC(=O)c1cc(-c2ccc(F)cc2)n(CCC(=O)NCc2ccc(C)cc2)c1C | -8.8% | ? | ·
Cc1cccc(C)c1OCCCn1c(CCNC(=O)C2CCCCC2)nc2ccccc21 | 3.55µM* | 6.6% | -20.6%
Cc1cc(NC(=O)c2ccc(NC(=O)CCS(=O)(=O)c3cccs3)cc2)ccc1Br | -3.4% | ? | ·
CCN(C(=O)c1nn(-c2ccc(OC)c(Cl)c2)c(=O)c2c1c1ccccc1n2C)c1cc(OC)ccc1OC | -1.7% | -6.0% | ·
CC(C)=CCCC(C)C1CC[C@@]2(C)C3=C(CC[C@@]12C)C1(C)CCC(O)C(C)(C)C1CC3 (some centres not stated) | -2.8% | ? | ·
Cc1cccc(Cn2cc3c(=O)n(CC(=O)Nc4ccc(C)c(F)c4)nc-3c3cc(F)ccc32)c1 | -1.6% | -12.5% | ·
CNC(=O)/C(C#N)=C/c1ccc(-c2ccc(OC)cc2[N+](=O)[O-])o1 | 2.5% | -0.1% | ·
COc1ccc(-c2cnnn2-c2ccc(NC(=O)/C=C/c3ccc(OC)c(OC)c3)cc2)cc1 | 3.55µM* | 12.6µM* | -14.4%
CCOC(=O)C(C(=O)OCC)N(C#N)c1nc(OC)nc(N(C)C)n1 | 3.55µM* | 10µM* | 28.2µM*
CC(C)c1nn2c(=O)cc(COC(=O)c3ccccc3NC(=O)c3cccs3)nc2s1 | -0.2% | -1.2% | ·
CCOc1ccc(NC(=O)/C(C#N)=C\c2ccc(-c3ccc(Cl)cc3)o2)cc1 | -1.5% | -3.7% | ·
CCn1ccc2cc(S(=O)(=O)N3CCCN(C(=O)Nc4ccc(C)c(F)c4)CC3)ccc21 | -4.6% | ? | ·
O=C(NC(C(=O)N/N=C/c1c2ccccc2cc2ccccc12)c1n[nH]c(=O)c2ccccc12)c1ccccc1 (configuration not stated) | 1.7% | 12.6µM* | ·
CCNc1ncc2nc(CCc3ccccc3)c(=O)n(-c3ccccc3)c2n1 | 3.2% | 28.6% | ·
SMILES | Cruzain inh Det | Cruzain inh noDet | Papain inh
CC(C)OC(=O)c1c(N)n(Cc2ccco2)c2nc3ccccc3nc12 | 11.2µM* | 12.6µM* | -2.2%
CCCNC(=O)Cn1c(SCc2ccccc2C)nc2ccncc21 | · | · | 0.9%
COc1ccccc1-c1cc(-c2cc(Cl)ccc2O)n[nH]1 | 0.6% | 25.1µM* | ·
CC(C)OC(=O)/C(=C\C=C\c1ccccc1)NC(=O)c1ccccc1 | -12.0% | -8.9% | ·
CCOC(=O)CC(=O)CSc1nnc2c(n1)[nH]c1ccccc12 | -3.3% | ? | ·
O=C(CNC(=O)c1ccccc1)OCC(=O)c1ccccc1 | · | · | -24.7%
CCN(CC)CC(=O)Nc1nc(-c2ccc(Cl)cc2)cs1 | -6.1% | -9.8% | ·
CC1CN(C(=O)N2CCC(C(=O)N3CCN(c4ccccc4)CC3)CC2)c2cc(Cl)ccc2O1 (configuration not stated) | -7.7% | -6.3% | ·
COC(=O)CCC(C)C1CCC2C3CC[C@H]4CC(O)CC[C@@]4(C)C3CC(O)[C@]12C (some centres not stated) | -9.1% | ? | -6.0%
O=C(NCc1cccc(Br)c1)C1CCCCN1S(=O)(=O)c1ccc(F)cc1 (configuration not stated) | -5.3% | -2.7% | ·
COC(=O)c1c(Oc2ccc(Br)cc2)nnc(-c2ccccc2)c1-c1ccccc1 | -3.9% | -22.0% | ·
COc1ccc(S(=O)(=O)N(Cc2nc(-c3ccc(C)cc3)no2)C2CCCCC2)cc1 | -4.7% | -10.5% | ·
COc1ccc(-c2nnc(NC(=O)c3ccc(S(=O)(=O)N4CCCc5ccccc54)cc3)o2)cc1 | -0.5% | -23.3% | -3.5%
Cc1ccc(-c2nc3cc(C(C)C)ccc3o2)cc1NC(=O)c1cccs1 | -1.0% | 1.7% | ·
CCc1ccc(NC(=O)Cn2c(SCc3ccc(C)cc3)nc3ccncc32)cc1 | · | · | -2.8%
Cc1c(Cl)ccc2sc(NC(=O)c3ccc(S(=O)(=O)N4CCCc5ccccc54)cc3)nc12 | 0.8% | ? | ·
CCN1CCN(C(=O)c2ccc3c(=O)n(CCC4=CCCCC4)c(=O)[nH]c3c2)CC1 | -0.2% | 10.2% | ·
O=C(NCCCc1nc2ccccc2n1Cc1ccc(Cl)cc1)C1CCCCC1 | -10.4% | 6.2% | ·
O=S(=O)(Nc1nc2ccccc2nc1Nc1ccc2c(c1)OCO2)c1ccccc1 | -3.4% | ? | ·
CNc1oc(/C=C/c2cc(OC)c(OC)c(OC)c2)nc1C#N | 28.2µM* | 10µM* | 8.91µM*
COc1ccc(C(=S)N2CCNCC2)cc1 | -5.3% | -3.8% | ·
CC(C)CC(=O)OC1C(N2CCOCC2)c2c(ccc(/C=C/C(=O)N3CCOCC3)c2O)OC1(C)C (configuration not stated) | -24.2% | ? | 14.1µM*
C=CCCC(=O)Nc1nc(C)c(-c2csc(Nc3ccccc3OC)n2)s1 | -9.2% | ? | ·
COc1ccc(CNCCCSc2nnnn2C)c(OC)c1 | -1.1% | -12.0% | ·
CCOc1ccc(CNC(=O)CCS(=O)(=O)c2cc3c4c(c2)CCN4C(=O)CC3)cc1OC | -4.4% | 4.5% | ·
SMILES | Cruzain inh Det | Cruzain inh noDet | Papain inh
CC(C)C(=O)NC(c1ccco1)c1ccc2cccnc2c1O (configuration not stated) | -0.1% | -8.1% | ·
COc1ccc(C(=O)C(C)OC(=O)CNC(=O)C2CCCCC2)cc1 (configuration not stated) | · | · | 11.2µM*
CC(C)c1nn2c(=O)cc(COC(=O)c3cccc(NC(=O)c4ccccc4F)c3)nc2s1 | 0.4% | 1.9% | ·
O=C(Nc1nccs1)c1cc2c(s1)-c1ccccc1OC2 | -7.2% | ? | ·
CCc1ccc(OCC(=O)N/N=C/c2cc([N+](=O)[O-])ccc2N2CCCCCC2)cc1 | -3.7% | ? | ·
CCn1c(=O)c2cc(C(=O)N(C)c3cc(C)ccc3C)sc2c2ccccc21 | 1.1% | -4.2% | ·
COC(=O)c1cc(OC)c(OC)cc1N | -2.0% | -23.7% | ·
O=C(NCCc1nc2ccccc2n1CCCOc1cccc2ccccc12)C1CCCCC1 | · | · | -28.3%
CCOC(=O)c1c(C)[nH]c(CCC(=O)Nc2c(C)cccc2CC)c1C | 2.8% | 11.0% | ·
O=C(NCCCO)Nc1ccc2nc(-c3ccco3)c(-c3ccco3)nc2c1 | 12.6µM* | 7.94µM* | ·
COc1cccc2c1[C@@H]1CN(CCCCn3c(=O)[nH]c4c(sc5ncc(-c6ccccc6)nc54)c3=O)C[C@@H]1CO2 | 28.2µM* | ? | -13.5%
COc1ccc(CCNC(=O)CSc2nnc(-c3ccc(F)cc3)c3ccccc23)cc1OC | -3.8% | ? | ·
COc1ccc(-c2onc(C)c2C)cc1S(=O)(=O)N1CCN(c2ccc(Cl)cc2)CC1 | 1.1% | -4.5% | ·
